From PubChem BioAssay
ELG1 genotox = induces genotoxicity in HEK293T cells with luciferase-tagged ELG1. Potency, µM (top dose mostly 46 µM), for the others: top-dose activity change, positive = activation, most hits filed as activators. 330,000 tested, 1.3% active. HEK293T ELG1-luciferase reporter, luminescence, 16 h; note: % of control where 0% means no effect; nearly all actives have a fitted effect of over 60% in size
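Cells (2,000/well) expressing the ELG1-luciferase fusion are dosed by pin tool and kept 16 hr at 37 °C, 5% CO2. Signal comes from ONE-Glo luciferase reagent after 30 min at room temperature.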
SMN2 splice up = SMN2 splice variant enhancement. HEK293 SMN2-luciferase splicing reporter, luminescence, 30-36 h. Potency, µM (highest dose often 46.1 µM), inactives show at the highest dose activity change, positive = activation, hits mostly activators. 210,000 tested, 2.8% active; note: % of control where 0% means no effect; nearly all actives have a fitted effect of over 55% in size
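HEK293 cells carry an SMN2 […]–luciferase reporter in which exon 7 inclusion puts luciferase in frame. Cells were plated 10-12 h before compound addition, then incubated 30-36 h at 37C. ONE-Glo luminescence was read; sodium butyrate at 4.5 mM final served as control.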
Rab9 prom act = Rab9 promoter activation. Huh7 Rab9 promoter-luciferase reporter, luminescence, 24 h. Potency, µM (highest dose often 9.22 µM), inactives show at the highest dose activation, negative = inhibition, actives largely listed as activators. 320,000 tested, 2.8% active. AID 485297; note: % of control where 0% means no effect; nearly all actives have a fitted effect of over 60% in size
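Cells were plated at 1500 per well in reduced-serum medium with 10% FBS and left 2 h. Compound in DMSO was then added for 24 h at 37 °C. Reporter signal was read by luminescence after 10 min with luciferase detection reagent.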
KinaseGlo FLuc = blocks Kinase-Glo luciferase, a counter-screen artifact. Q27757. Kinase-Glo luciferase, ATP luminescence, 8 min. Potency, µM (titrated, usually from 38.3 µM), for the others: top-dose activity change, negative = inhibition, hits mostly inhibitors. 200,000 tested, 0.28% active. AID 1379; note: % is set by controls: 0 for no effect and ±100 for the full control effect; nearly all actives have a fitted effect of over 60% in size
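Compounds were added to a substrate mix at pH 7.2 (50 mM imidazole, 10 uM ATP, within the enzyme's linear range), followed by Kinase-Glo detection reagent; luminescence was measured after 8 minutes at ambient temperature.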
FLuc counter = inhibits or activates purified firefly luciferase, miR-21 counter-screen; P08659; purified FLuc, Km substrates, luminescence inhibition; Potency, µM (top dose mostly 57.5 µM), without a hit: top-dose activity change, negative = inhibition, usual class: inhibitors; 360,000 tested, 6.9% active; AID 588342;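 note: plate controls were vehicle for no effect and reference inhibitor for full effect; nearly all actives have a fitted effect of over 55% in size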
Target sequence (P08659 whole entry, looked up): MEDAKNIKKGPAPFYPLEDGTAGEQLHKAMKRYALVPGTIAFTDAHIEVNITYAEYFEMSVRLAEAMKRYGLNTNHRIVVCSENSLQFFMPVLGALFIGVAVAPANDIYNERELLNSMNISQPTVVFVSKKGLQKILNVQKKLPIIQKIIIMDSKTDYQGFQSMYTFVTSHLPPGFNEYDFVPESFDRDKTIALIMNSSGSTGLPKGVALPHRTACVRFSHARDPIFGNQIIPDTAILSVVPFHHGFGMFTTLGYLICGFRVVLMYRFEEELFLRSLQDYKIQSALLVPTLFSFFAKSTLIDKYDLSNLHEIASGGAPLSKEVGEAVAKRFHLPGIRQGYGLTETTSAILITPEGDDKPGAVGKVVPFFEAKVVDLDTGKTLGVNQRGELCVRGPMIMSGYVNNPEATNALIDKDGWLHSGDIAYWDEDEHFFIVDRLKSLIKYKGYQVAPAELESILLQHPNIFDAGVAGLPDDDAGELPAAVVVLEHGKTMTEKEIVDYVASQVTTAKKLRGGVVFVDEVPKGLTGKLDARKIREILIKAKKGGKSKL
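Purified P. pyralis luciferase (10nM final) with 10uM D-luciferin and 10uM ATP (Km levels) in 50mM Tris acetate pH 7.5, 10mM Mg acetate, 0.01% Tween-20, 0.05% BSA; qHTS 6-point titration, ~60 µM downward; luminescence read.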
NPC1 promoter act = activates the NPC1 promoter. 320,000 tested, 2.4% active. AID 485313. Huh7 NPC1 promoter luciferase reporter, 24 h. Potency, µM (titrated, usually from 9.22 µM), inactives show at the highest dose activation, most hits filed as activators; note: % of control where 0% means no effect; nearly all actives have a fitted effect of over 60% in size
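Luminescence from an NPC1 promoter-driven luciferase reporter in stably transfected Huh7 cells was measured after 24 h compound treatment at 37 °C, followed by 10 min ambient incubation with luciferase detection reagent.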
* hit, by the source's call; ? = inconclusive; nt = not tested or not shown; [ ] = dose if it differs, or a comment. Rows were chosen to be rich in hits. Some 7.5% of all compounds tested hit in one or more screens of this group. Calls come from the whole dose curve; as a rule, active = well fitted curve in the direction sought with a large enough effect; inconclusive = small, poorly fitted or top-dose-only effect, or another doubt; inactive = no such curve, though single readings can be large; an effect the other way counts as inactive or inconclusive. Potency is the fitted concentration of half-maximal effect.

SMILES	ELG1 genotox	SMN2 splice up	Rab9 prom act	KinaseGlo FLuc	FLuc counter	NPC1 promoter act
Cc1cc(F)ccc1S(=O)(=O)Nc1ccc(C(=O)N2CCCCC2)cc1	-1%	nt	nt	nt	nt	nt
COc1ccc(/C=c2\s/c(=C/C(=O)c3ccc(C)cc3)[nH]c2=O)cc1OC	-4%	-13%	3%	0%	11µM*	-1%
COc1cc(SC)ccc1C(=O)Nc1ccon1	?	?	2.8µM*	-3%	13µM*	?
O=C(O)CCC(=O)N1N=C(c2ccccc2)CC1c1ccc2nccnc2c1 (stereo not given)	3%	4%	2%	-1%	-2%	-1%
O=S(=O)(Nc1ccc2c(c1)OCCO2)c1cccc2nsnc12	16µM*	-13%	1%	2%	24µM*	1%
O=C(c1ccco1)N1CCC2(CC1)CCN(c1ccncc1)CC2	nt	-43%	nt	0%	nt	nt
CC(=O)Nc1ccccc1-c1nc2ccccc2n(CC(=O)Nc2ccc(C)c(Cl)c2)c1=O	nt	nt	nt	nt	0%	nt
COc1cccc(-n2cnc3scc(-c4cccs4)c3c2=O)c1	-3%	-7%	1%	2%	-2%	3%
O=C(CN1CCN(C(=O)CNC(=O)c2ccc3c(c2)OCO3)CC1)Nc1cccc(F)c1	4%	nt	-1%	nt	0%	-2%
CCN(CC)c1ccc(/C=N/Nc2nc3ccccc3[nH]2)cc1	?	-92%	?	-3%	6µM*	24%
CN1CCN(c2ccc(-c3cccc(NC(=O)COc4ccc(Cl)cc4)c3)nn2)CC1	2.1µM*	nt	2µM*	nt	1.1µM*	2.8µM*
COc1ccc(CNC(=O)c2oc3ccc(S(=O)(=O)N4CCOCC4)cc3c2C)cc1	-26%	nt	-8%	nt	2%	29%
COc1ccc(-c2nc(CN3CCCCC3c3nccn3C)c(C)o2)c(C)c1C (stereo not given)	-12%	nt	-8%	-2%	5%	-7%
O=C(Nc1ccc2c(c1)OCO2)c1cc(-c2cccc(O)c2)on1	10%	nt	-2%	nt	2.1µM*	7%
COc1ccc(-c2csc(NC(=O)c3ccccc3C(=O)O)n2)cc1	0%	-51%	-2%	-2%	15µM*	-4%
Clc1ccccc1-c1nc(-c2ccncc2)no1	10µM*	?	1.3µM*	-8%[7.66 µM]	6.7µM*	4µM*
O=C(NNC(=O)c1ccccc1OCc1ccccc1)c1ccccc1F	23%	nt	29%	nt	21µM*	?
CCOc1ccc(S(=O)(=O)N(C(=O)c2ccncc2)c2ccc3oc(C)c(C(=O)OC)c3c2)cc1	nt	-60%	nt	nt	-1%	nt
O=c1cc(-c2ccccc2)nc2nc(-c3ccccc3)[nH]n12	18µM*	18µM*	?	7%	11µM*	?
Cc1ccc(NC(=O)Nc2ccc3c(c2)CCC3)c(C)c1	8%	nt	8%	nt	4%	-2%
COc1ccc(-c2noc(-c3ccccc3C(=O)NCc3ccco3)n2)cc1OC	-19%	-10%	-3%	-6%	19µM*	9%
O=C(/C=C/c1ccc(F)cc1)N1CCCc2ccccc21	13%	-10%	?	1%	?	21%
COc1cc(OC)cc(C(=O)Nc2ccccc2-c2nc3ccccc3s2)c1	nt	-13%	nt	nt	-4%	nt
CSc1nc2ccc(NC(=O)CSc3nnc(N)s3)cc2s1	?	9%	15%	-3%	21µM*	9%
Cc1ccc(C(=O)N/N=C\c2ccccc2[N+](=O)[O-])cn1	9%	13µM*	2.8µM*	-8%	12µM*	3.5µM*
SMILES	ELG1 genotox	SMN2 splice up	Rab9 prom act	KinaseGlo FLuc	FLuc counter	NPC1 promoter act
Cc1ccc(C(=O)COc2ncnc3cc(Cl)ccc23)cc1	9%	nt	26%	nt	?	27%
COC(=O)[C@@H](NC(=O)N1CCc2nc(-c3ccc(OC)cc3C)c3c(c2C1)CO[C@@H](c1ccccc1)C3)C(C)C	nt	0%[9.22 µM]	nt	-2%[7.66 µM]	nt	nt
COc1cc(-c2nc(-c3ccc(Br)o3)no2)cc(OC)c1OC	-3%	-6%	-4%	-4%	2%	-1%
CC1CN(C(=O)c2ccc(COc3ccc4ccccc4c3)o2)CC(C)O1 (stereo not given)	11%	nt	?	-1%	17µM*	22%
COc1ccc(CCNC(=O)C(=O)c2cn(CC(=O)N3CCOCC3)c3ccccc23)cc1OC	6%	nt	1%	nt	21µM*	-1%
O=C(N/N=C/c1cccc2ccccc12)c1cccnc1	6%	nt	1%	nt	15µM*	2%
NC(=Nc1ccc(Br)cc1)c1ccccc1	?	nt	20%	nt	?	24%
O=c1cc(-c2ccccc2)[nH]n1-c1ccc([N+](=O)[O-])cc1	-2%	-9%	?	-6%	15µM*	20%
CCOC(=O)c1csc(NC(=O)c2ccc(OC)c(OC)c2)n1	5%	7%	0%	1%	-1%	-3%
COC(=O)Cc1c(C)c2ccc(OC3CCCCC3=O)cc2oc1=O (stereo not given)	5%	nt	23%	nt	?	22%
Cc1nnc(N/N=C\c2ccc(-c3cccc(C(=O)O)c3)o2)n1N	0%	-10%	?	-11%	11µM*	-1%
O=C(Nc1nc2cc3c(cc2s1)OCCO3)c1ccncc1	?	?	1.6µM*	-13%	1.7µM*	2.2µM*
CC1CCc2sc(C(=O)OCC(=O)NCc3ccccc3)cc2C1 (stereo not given)	10%	nt	-1%	nt	7%	-1%
Cc1cccnc1NC(=S)Nc1ccc(Br)cc1Cl	?	25µM*	3.2µM*	-4%	4.8µM*	3.2µM*
O=C(Nc1ccc(-c2nc3cc(Cl)ccc3o2)cc1)c1cc(Br)ccc1Cl	nt	-7%	nt	nt	?	nt
Cc1ccc2nc(-c3ccc(NS(=O)(=O)c4ccccc4)cc3)sc2c1	7%	3%[1.84 µM]	13%	-4%	13µM*	15%
O=C(COc1ccc2oc(-c3ccccc3)cc(=O)c2c1)Nc1ccccc1	9%	0%	-5%	1%	-22%	-2%
CCc1c(C)sc2c1CCN(Cc1cccc(OC)c1)C2c1ccccc1 (stereo not given)	nt	nt	nt	nt	0%	nt
CCc1ccc(NC(=O)c2cnn(-c3ccccc3)c2-n2cccc2)cc1	nt	?	nt	nt	-10%	nt
Brc1cccc(-c2nnc(-c3ccccc3)o2)c1	3.3µM*	18µM*	1.4µM*	-3%	3µM*	2µM*
Cc1cccc(C(=O)O/N=C(\N)c2cccc([N+](=O)[O-])c2)c1	?	16%	18%	-5%	1.3µM*	?
C/C(=N\Nc1ccccn1)c1ccc(C(C)C)cc1	13%	?	?	0%	9.5µM*	?
O=C(Nc1nc2nccc(-c3ccccc3)n2n1)c1ccc(F)cc1	1%	-24%	11%	-1%	1%	-6%
COc1ccc(/C=N/NC(=O)c2sc3nc(C)cc(C)c3c2N)cc1	3%	nt	2%	nt	9.5µM*	2%
O=c1c2oc3nc4c(cc3c2ncn1CCCc1ccccc1)CCCC4	14%	nt	?	nt	24µM*	24%
